Test results taken from PubChem BioAssay AID2810 (NMMLSC, 2010).
Hit rate of the full screen: of about 1,200 compounds, about 65 (5%) were called active.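 The calls were made as follows: active = at either tested dose, response and 90th-percentile vesicle-stain brightness of CD8 cells under set limits and under 9% cells vesicle-bound; inactive = the rest.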 The list comes from a sample in which actives are over-represented; it also holds similar structures and randomly drawn compounds.

Experiment: modulators of CD8 T cell-vesicle binding, confirmation, cherry-picked primary hits, two concentrations (AID 2810);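 also: lower values mean blocking of vesicle binding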;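 as to percent response (vesicle binding): ratio of mean FL2 vesicle stain of CD8+ cells to that row's control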
Conditions: 2C CD8+ T cell-vesicle binding, flow cytometry; for double positive events: CD8+/vesicle+ events
[1] = at 15.4 µM, stronger effect = lower value

Row | SMILES | double positive events (at 7.7 µM) | double positive events [1] | percent response (vesicle binding) [1] | percent response (vesicle binding) (response, at 7.7 µM)
1 | COc1ccc(C(=O)C(C)OC(=O)c2sc(C)nc2C)cc1 (stereo unspecified) | 12.6% | 13.7% | 349% (inactive) | 113%
2 | COc1ccc(C2=CC(=O)CC(c3ccc(OC)cc3)C2)cc1 (stereo unspecified) | 14.8% | 3.2% | 110% (inactive) | 120%
3 | Cc1ccccc1CS(=O)(=O)CCC(=O)N1CCN(c2ccc(N3CCOCC3)nn2)CC1 | 9% | 3.1% | 18.4% (active) | 160%
4 | Cc1ccc(C)c(OC(=O)c2cncc(Br)c2)c1 | 18.1% | 15.8% | 147% (inactive) | 268%
5 | COc1ccccc1-c1nnc(NC(=O)c2ccc(S(=O)(=O)N3CCOCC3)cc2)o1 | 7% | 8.1% | 284% (inactive) | 264%
6 | COc1cc(OC)cc(C(=O)NC(C(=O)Nc2ccc3c(c2)CCC3)C(C)C)c1 (stereo unspecified) | 8.9% | 21% | 368% (inactive) | 147%
7 | Cc1ccc(N(CC(O)CN2CCCC2)S(=O)(=O)c2ccc(C)cc2)cc1 (stereo unspecified) | 24.2% | 34.6% | 136% (inactive) | 325%
8 | Cc1cc(C)c(C(=O)N2CCCC(N3CCN(c4ccc(F)cc4)CC3)C2)o1 (stereo unspecified) | 39.2% | 14.9% | 236% (inactive) | 688%
9 | Cc1ccc(CSc2ccc(S(=O)(=O)N3CCCC3)cn2)cc1 | 8.3% | 18% | 92.4% (inactive) | 237%
10 | O=C(NCC1CCCCC1)c1cccc(S(=O)(=O)N2CCCC2)c1 | 8.6% | 8.5% | 104% (inactive) | 305%
11 | COc1ccc(CN2C(=O)C(C)Nc3ncnc(N4CCN(c5ccccn5)CC4)c32)cc1 (stereo unspecified) | 8.2% | 4.1% | 33.1% (active) | 235%
12 | COc1cc(C(C)=O)ccc1O | 24% | 6.3% | 114% (inactive) | 362%
13 | Cn1c(SCC(=O)Nc2ccc3cn[nH]c3c2)nnc1-c1cccs1 | 12.5% | 17.2% | 146% (inactive) | 160%
14 | O=C(/C(=N\Nc1ccc(Br)cc1)Sc1nnnn1-c1ccccc1)c1ccccc1 | 9.1% | 14.4% | 176% (inactive) | 308%
15 | Cc1ccc(NC(=O)C2c3ccccc3Oc3ccccc32)c(C)c1 | 12.5% | 28.2% | 175% (inactive) | 230%
16 | CC1CCN(S(=O)(=O)c2csc(C(=O)Nc3ccccc3)c2)CC1 | 33.2% | 23.8% | 579% (inactive) | 415%
17 | O=C(NCCN1CCN(c2ccccc2)CC1)c1cccc(Br)c1 | 24.2% | 13.3% | 252% (inactive) | 278%
18 | O=C(NCCC1=CCCCC1)C(=O)NCC(c1ccco1)N1CCN(c2ccccc2F)CC1 (stereo unspecified) | 36.4% | 10.7% | 201% (inactive) | 264%
19 | CC(=O)c1ccc(-c2csc(N3CCC(C(N)=O)CC3)n2)cc1 | 15.1% | 4.6% | 28.3% (active) | 132%
